In PubChem BioAssay (NCI):
The panel holds about 79,000 compounds, 15% with a hit somewhere; the sample as a whole holds those more often. No stated cut-off is given here; in the data, active means growth inhibition above about 70%; inactive means the rest.

Assays:
[1] = NCI Yeast Anticancer Drug Screen. Data for the rad50 strain (AID 155);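 further: 0% = growth of vehicle-only cultures of the same strain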; conditions: S. cerevisiae rad50 strain growth inhibition; at 50.0 µM; active compounds read high
How it was run: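 Inhibition values express reduced yeast growth in compound-treated cultures relative to vehicle-treated controls.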

[2] = NCI Yeast Anticancer Drug Screen. Data for the mec2-1 strain (AID 157); conditions: S. cerevisiae mec2-1 strain, at 50.0 µM, active compounds read high
How it was run: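 Cells of the genetically defined mec2-1 yeast strain are incubated with test compound. Inhibition of growth is calculated against vehicle-treated controls.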

[3] = NCI Yeast Anticancer Drug Screen. Data for the sgs1 mgt1 strain (AID 161);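 further: 0% = growth of cultures given vehicle only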; conditions: S. cerevisiae sgs1 mgt1 strain, at 50.0 µM, active compounds read high
How it was run: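 Mutant yeast exposed to compound; growth scored against vehicle-only wells.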

[4] = NCI Yeast Anticancer Drug Screen. Data for the cln2 rad14 strain (AID 165);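 further: 0% = growth equal to vehicle treated cultures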; conditions: S. cerevisiae cln2 rad14 strain, at 50.0 µM, active compounds read high
How it was run: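 The screen exposed genetically defined yeast (cln2 rad14) to test compounds and scored growth inhibition relative to vehicle-treated controls.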

[5] = NCI Yeast Anticancer Drug Screen. Data for the bub3 strain (AID 167); conditions: S. cerevisiae bub3 mutant strain, at 50.0 µM, active compounds read high
How it was run: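 Steps: expose the mutant yeast strain to compound; grow alongside vehicle-treated cultures; measure growth; express inhibition against the vehicle cultures.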

[6] = NCI Yeast Anticancer Drug Screen. Data for the mlh1 rad18 strain (AID 175); conditions: S. cerevisiae mlh1 rad18 strain growth inhibition; at 50.0 µM; active compounds read high
How it was run: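 Compound-treated yeast growth, normalised to vehicle controls. Strain bears defined DNA repair mutations.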

Measured: growth inhibition

CC(CCOCC1CO1)OCC1CO1 (stereo not given)
inactive: [1] 13.8% | [2] -17.4% | [3] 3.85% | [4] 14.8% | [5] -17.5% | [6] 22.6%

COc1cc2c(c(OC)c1OC)-c1ccc(SC)c(=O)cc1[C@@H](NC(=O)NCCCl)CC2
inactive: [1] 1.1% | [2] -16.8% | [3] -18.1% | [4] 4.6% | [5] -28.4% | [6] -10.2%

COc1c(Cl)cc([N+](=O)[O-])cc1Cl
inactive: [1] -3.5% | [2] 0.15% | [3] 3.1% | [4] -34.7% | [5] -18.5% | [6] -12.4%

OC(CCc1ccco1)CCc1ccco1
inactive: [1] 19.9% | [2] 6.6% | [3] 11.5% | [4] 1.4% | [5] 10.7% | [6] 14.1%

C=CCOc1cc2c(cc1C(C)c1ccc(OC)cc1)OCO2 (stereo not given)
inactive: [1] 12.3% | [2] 0.75% | [3] 5.95% | [4] -10.3% | [5] 14.5% | [6] -0.6%

CCOC(OCC)C(N)C(=O)O (stereo not given)
inactive: [1] 6% | [2] 23.7% | [3] 1.4% | [4] -19.3% | [5] 10.8% | [6] -15%

CCOC(=O)C1C(C)=CC(=O)CC1C (stereo not given)
inactive: [1] 19.8% | [2] 1.65% | [3] 21.9% | [4] -4.8% | [5] 4.5% | [6] 4.45%

C=C(CC(=O)NN)C(=O)NN
inactive: [1] -4.75% | [2] 12.3% | [3] -24.2% | [4] -3.1% | [5] -22.5% | [6] 1.25%

CO/C(=N\N=C\c1cccc(Cl)c1)c1ccncc1
inactive: [1] 6.35% | [2] -9.6% | [3] -13.8% | [4] -24.4% | [5] -18.1% | [6] -11.1%

O=C1CSC(c2cccc(Cl)c2)N1c1ccc(-n2c(-c3ccccc3)nc3ccccc3c2=O)cc1 (stereo not given)
inactive: [1] -4.3% | [2] 9.65% | [3] 8.9% | [4] -15.9% | [5] 9.2% | [6] -6.8%

Nc1nc2c(ncn2C2C=CC(CO)C2)c(=O)[nH]1 (stereo not given)
inactive: [1] 7.6% | [2] 12.5% | [3] 3.9% | [4] 10.4% | [5] -2.1% | [6] 4.25%

COc1cc(-c2oc3ccccc3c(=O)c2O)cc(OC)c1OC
inactive: [1] -29.6% | [2] -51.8% | [3] -16.3% | [4] -22.8% | [5] -42% | [6] -14.1%

C#CC(NC(C)(C)CC(C)(C)C)C(C)C (stereo not given)
inactive: [1] 31.1% | [2] 4.25% | [3] 0.55% | [4] 6.8% | [5] 4.1% | [6] 12.2%

CC(=O)Nc1cc2ccccc2c(Br)n1
inactive: [1] -14.9% | [2] 6.55% | [3] -4.65% | [4] -13.1% | [5] -9.95% | [6] -6.15%

CN(C)CCCN=C(N)N
inactive: [1] 1.25% | [2] -20.9% | [3] -23.9% | [4] 20.4% | [5] -57.5% | [6] -4.1%

O=C(Nc1ccccc1)c1ccc2ccccc2n1
inactive: [1] -12.7% | [2] -31% | [3] -22.1% | [4] -10.1% | [5] 10.6% | [6] 6.75%

C[N+](C)(CCO)CCO
inactive: [1] 3.15% | [2] -8% | [3] -8.5% | [4] 14.8% | [5] 0.85% | [6] 13.1%

Cc1ccc2c(c1)C(OC(=O)Nc1ccccc1)CCC2 (stereo not given)
inactive: [1] 18.1% | [2] 2% | [3] 3.5% | [4] 6.05% | [5] 38% | [6] 5.1%

Cn1c(=O)c2[nH]c(=S)n(C)c2n(C)c1=O
inactive: [1] 31.8% | [2] -8.35% | [3] -2% | [4] 11.2% | [5] -13.6% | [6] 15.5%

Nc1cccc(OCCOc2ccccc2[N+](=O)[O-])c1
inactive: [1] 5% | [2] 26.6% | [3] 28.1% | [4] -4.7% | [5] 29.5% | [6] 18.9%

CCOC(=O)Nc1cc(Nc2ccc(Cl)cc2)c2nc(-c3ccc(Cl)cc3)c(-c3ccc(Cl)cc3)nc2n1
inactive: [1] 44.7% | [2] -0.9% | [3] 36.1% | [4] 20.9% | [5] -0.75% | [6] 8.8%

CCOC(=O)C1C(C)NC(C)C(C(=O)OCC)C1c1ccccc1Cl (stereo not given)
inactive: [1] 11.1% | [2] 6.25% | [3] 6.35% | [4] 4.25% | [5] 2.9% | [6] 9.8%

O=C1c2cc([N+](=O)[O-])ccc2-c2c(F)cccc21
inactive: [1] 5.5% | [2] 8.25% | [3] -1% | [4] -32% | [5] 10.2% | [6] 4.1%

O=C(O)CC(Cc1ccc2c(c1)OCO2)C(=O)O (stereo not given)
inactive: [1] -5.6% | [2] -2.35% | [3] -34.2% | [4] -33.9% | [5] -54.6% | [6] 2.55%

Cc1cc(=O)n2ccnc2[nH]1
inactive: [1] 24.2% | [2] 11.3% | [3] 6.2% | [4] 19.1% | [5] 9.65% | [6] 20.1%

COc1ccc(C2OCCCO2)cc1
inactive: [1] 13.5% | [2] -19.1% | [3] -6.45% | [4] -34.4% | [5] -27.4% | [6] 4.45%

COc1ccc(C(O)C2c3c(cc4c(c3OC)OCO4)CCN2C)c(CO)c1OC (stereo not given)
inactive: [1] 14.4% | [2] 12.8% | [3] 17.6% | [4] 37.5% | [5] 17.9% | [6] 7.45%

CCN1CC(O)Cc2ccccc21 (stereo not given)
inactive: [1] -3.55% | [2] 8.55% | [3] 11.2% | [4] 1.4% | [5] -8.35% | [6] -3.5%

CCCCN(CCCC)CC(=O)NC(N)=O
inactive: [1] 4.6% | [2] 0.9% | [3] -6.95% | [4] -2.8% | [5] 10.3% | [6] -6.8%

Fc1nc2nc(C(F)(F)F)[nH]c2nc1F
inactive: [1] 15.8% | [2] -0.85% | [3] -23.9% | [4] -59.5% | [5] 0.85% | [6] 7.6%

O=C1CN(Cc2ccccc2)CCO1
inactive: [1] 4.95% | [2] -4.3% | [3] -3.55% | [4] 0.9% | [5] 10.5% | [6] 1.4%

COC(=O)c1cc(NS(=O)(=O)c2ccc(N)cc2)cc(C(=O)OC)c1
inactive: [1] -12.6% | [2] -24.2% | [3] -7.5% | [4] 4.7% | [5] -14.8% | [6] -24.6%

Nc1nc(N)c2c(Cl)c(CNc3ccc(C(=O)NC(CC(=O)O)CC(=O)O)cc3)ccc2n1
inactive: [1] 19% | [2] 9.65% | [3] 22.2% | [4] -1.35% | [5] -4.05% | [6] 14.4%

O=c1c2c(sc3ccccc13)CCC2
inactive: [1] 1.95% | [2] 18.6% | [3] -1.55% | [4] 46.9% | [5] -11.8% | [6] -0.9%

CC1CC(C)OC2(CCCC2)O1 (stereo not given)
inactive: [1] 8.45% | [2] -8.05% | [3] 2.2% | [4] -12.8% | [5] 4.05% | [6] -5.3%

Cc1nc(N)c(N2CCN(S(=O)(=O)N(Cc3ccccc3)Cc3ccccc3)CC2)c(=O)[nH]1
inactive: [1] -10.9% | [2] 2.3% | [3] 2.95% | [4] -11.9% | [5] 14.9% | [6] 3.95%

N=C(N)Cn1cnc2ccccc21
inactive: [1] -13.7% | [2] -10.3% | [3] -9.65% | [4] 14.9% | [5] 3.8% | [6] -18.4%

CCOC(=O)NC(NC(=O)OCC)c1ccc(OC)cc1
inactive: [1] -7.7% | [2] -1.95% | [3] 1.75% | [4] 42.7% | [5] -6.55% | [6] -10.1%

CC(=O)Nc1ccc([N+](=O)[O-])cc1
inactive: [1] 30.9% | [2] -0.75% | [3] -5.3% | [4] 5.55% | [5] 14.7% | [6] 1%

N#Cc1nc(C(O)c2ccccc2)oc1N (stereo not given)
inactive: [1] -6.75% | [2] 16.4% | [3] -7.05% | [4] 11.8% | [5] -10.3% | [6] -71.1%
